High-throughput results: PubChem BioAssay, The Scripps Research Institute Molecular Screening Center
The list is not random: actives were taken first. Their share in the collection is about 4.5%.
hcDAF-12 act: H. contortus DAF-12 nuclear receptor activators, primary screen, cell-based, luminescence, HEK293, lit1-tk-luc reporter; HEK293 hcDAF-12 lit1-tk-luc reporter; 0% DMSO, 100% Δ7-dafachronic acid; 370,000 tested, 1.4% active; activation, % at 6.8 µM;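 active = activation above the mean of all tested compounds plus 3 SD, cut at about 5.5% in these data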;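 also: 100% = response to 3 µM Δ7-dafachronic acid high control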
FXN GAA850 act: FXN promoter activators, primary screen, cell-based, luciferase luminescence, HEK293 lucGAA850; HEK293 lucGAA850 FXN promoter luciferase reporter, 24 h; percent of 10 µM SAHA response; activation, % at 6 µM; AID 540364, 2011; 360,000 tested, 0.56% active;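 active = activation above the average of all compounds screened plus 3 SD, cutoff fixed separately per campaign, cut at about 7.5% in these data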;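 also: 0% = DMSO wells and 100% = 10 µM SAHA wells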
DAX1 inh-1: DAX1 (NR0B1) inhibitors, primary screen, cell-based, HEK293, Gal4-DAX1, luciferase luminescence. inhibition, % at 6.75 µM. AID 504766, 2011. HEK293 Gal4-DAX1 luciferase reporter. 340,000 tested, 0.99% active;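 active = inhibition above the mean over all tested compounds plus 3 SD, cut at about 4.2% in these data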;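 also: 0% = DAX1-transfected cells with DMSO and 100% = empty-vector control cells with DMSO; inhibition shows as a rise in luminescence from relieved DAX1 repression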
Target sequence (P51843 207-470 limits assumed): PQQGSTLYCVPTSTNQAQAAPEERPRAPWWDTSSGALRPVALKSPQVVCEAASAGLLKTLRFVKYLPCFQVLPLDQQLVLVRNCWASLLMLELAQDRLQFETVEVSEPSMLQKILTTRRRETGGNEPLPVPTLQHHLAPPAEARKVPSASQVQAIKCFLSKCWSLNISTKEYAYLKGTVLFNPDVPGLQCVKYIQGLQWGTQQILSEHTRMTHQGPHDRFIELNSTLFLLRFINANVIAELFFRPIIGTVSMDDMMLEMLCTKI
ssDAF-12 act: S. stercoralis DAF-12 nuclear receptor activators, primary screen, cell-based, luminescence, HEK293, GRIP1 co-expression, lit1-tk-luc. HEK293 ssDAF-12/GRIP1 lit1-tk-luc reporter; % of 3 µM dafachronic acid response. activation, % at 6.8 µM. 370,000 tested, 1% active. Nuclear hormone receptor DAF-12 (Strongyloides stercoralis);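 active = activation above the mean over all tested compounds plus 3 SD, cut at about 0.9% in these data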;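 also: 0% = DMSO-only wells and 100% = 3 µM delta7-dafachronic acid wells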
hgDAF-12 ag: H. glycines DAF-12 receptor agonists, primary screen, cell-based, luminescence, HEK293, GAL4 fusion, UAS-luciferase; Nuclear hormone receptor DAF-12 (Heterodera glycines), GAL4 fusion; HEK293 GAL4-hgDAF12 UAS-luciferase reporter, agonist luminescence; normalized to butyrate control; activation, % at 6.8 µM; 370,000 tested, 1.8% active; AID 687014, 2013;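 active = activation above a cutoff set at the mean of all screened compounds plus 3 SD, cut at about 10% in these data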;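 also: 0% = DMSO wells and 100% = sodium butyrate wells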
DAX1 inh-2: DAX1 (NR0B1) inhibitors on StAR promoter, primary screen, cell-based, luminescence, SF-1 (NR5A1), full-length DAX-1. inhibition, % at 6.8 µM. HEK293T StAR-luciferase reporter, SF-1/DAX-1 repression relief. AID 652010, 2013. 370,000 tested, 1.1% active;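 active = inhibition above the mean over all tested compounds plus 3 SD, cut at about 3.6% in these data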;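 also: 0% = DAX-1 cells with DMSO and 100% = cells lacking DAX-1 with DMSO; higher inhibition means more luminescence from relief of DAX-1 repression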
GAA30 FXN cntr: GAA30 FXN promoter activators, confirmation, counter-screen for GAA850 frataxin promoter activator project, cell-based, luminescence, HEK293, lucGAA30, triplicate. shares compounds with FXN GAA850 act. HEK293 lucGAA30 FXN promoter luciferase, 24 h; DMSO = 0%, 5 µM ipriflavone = 100%. activation, % at 6 µM. 1,900 tested, 66% active;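 active = mean activation above the mean of solvent-only control wells plus 3 SD, cut at about 22% in these data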;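 also: counterscreen of GAA850 promoter hits where activity marks nonselective or luminescence artifacts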
FXN GAA850 conf: FXN GAA850 promoter activators in reporter cells, confirmation, cell-based, luminescence, HEK293 lucGAA850, triplicate; HEK293 lucGAA850 FXN promoter luciferase reporter, 24 h; 100% = activation by SAHA; activation, % at 6 µM; 1,900 tested, 86% active; AID 588351, 2011; shares compounds with FXN GAA850 act;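 active = mean activation above a set limit taken from the primary screen, cut at about 8% in these data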;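 also: 0% = DMSO wells and 100% = 10 µM SAHA wells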
* marks the source's active call; other numbers are inactive results; / = not tested or not shown.

SMILES	hcDAF-12 act	FXN GAA850 act	DAX1 inh-1	ssDAF-12 act	hgDAF-12 ag	DAX1 inh-2	GAA30 FXN cntr	FXN GAA850 conf
COC(=O)N1CCCCC1c1cc(C(=O)Nc2ccc3c(c2)OCO3)no1 (stereo unspecified)	0.3	1.3	/	-0.7	0.0	0.0	/	/
CCc1ccccc1Nc1nc(N)nc(CSCC(=O)Nc2ccc(C)c(C)c2)n1	0.1	11.9*	-1.3	-1.9	-3.3	-0.1	30.4*	15.5*
CCOC(=O)c1ccc(NC(=O)c2nc(S(=O)(=O)Cc3ccccc3)ncc2Cl)cc1	1.2	15.7*	-0.2	-1.3	3.1	-0.3	-39.8	-26.6
O=C(N(Cc1ccccc1)c1ccccn1)C12CC3CC(CC(C3)C1)C2	1.0	10.6*	1.2	-0.7	0.0	-1.3	30.7*	11.3*
COc1ccccc1CN(Cc1cc2c(C)ccc(C)c2[nH]c1=O)Cc1nnnn1Cc1ccco1	-2.5	8.8*	-0.2	-0.9	-0.1	0.1	-2.7	10.5*
Cc1cccc(/C=N\Nc2cn[nH]c(=O)c2Cl)c1	-1.9	21.9*	3.4	-1.2	0.4	2.0	65.7*	24.2*
Oc1cc(NCc2cccnc2)ccc1-c1nc2ccccc2o1	3.4	11.4*	0.4	0.8	9.5	1.8	80.9*	44.2*
COC(=O)[C@]12C[C@H](CC(=O)NCc3ccccc3)C(=O)N(Cc3cccc4ccccc34)C1=C[C@H](C(C)C)O[C@@H]2C1CC1	-0.5	/	/	-1.4	4.4	-1.4	/	/
COC(=O)CSc1nnc(NC(=O)/C=C\c2ccc3c(c2)OCO3)s1	-1.1	0.2	-0.4	-1.1	-2.6	0.5	/	/
COC(=O)c1ccc(C2c3c(oc4ccc(Cl)cc4c3=O)C(=O)N2CCN2CCOCC2)cc1 (stereo unspecified)	0.1	-1.5	0.3	-0.4	2.5	0.2	/	/
COC(=O)[C@@]1(C)[C@H]2C(=O)N(Cc3ccccc3)C(=O)[C@H]2[C@H]2CN=C(SCc3ccc(C)cc3)N21	-0.9	10.4*	0.0	-0.5	-0.9	-0.5	32.4*	12.2*
N#Cc1ccc(N2Cc3ccccc3C2=NC(=O)c2cccs2)cc1	1.1	0.3	-1.5	-1.6	3.5	1.3	/	/
NS(=O)(=O)c1cccc(NC(=O)Nc2ccccc2)c1	1.9	-0.6	1.8	-0.6	0.0	0.6	/	/
COc1cc2sc3cc(NCCCN4CCOCC4)ccc3c(=O)c2cc1OC	1.7	9.8*	-0.5	-0.3	3.0	-0.2	114.2*	37.0*
NS(=O)(=O)c1ccc(NC(=O)COC(=O)CN2C(=O)C3CC=CCC3C2=O)cc1 (stereo unspecified)	0.4	0.3	0.0	-0.8	2.1	-1.2	/	/
Clc1ccccc1OCCn1cnc2ccccc21	-0.4	9.2*	0.2	-0.1	3.2	0.4	41.0*	23.8*
COC(=O)c1c(-c2ccc(F)cc2)csc1NC(=O)c1ccco1	1.3	9.6*	3.1	-0.6	7.4	1.6	90.5*	38.4*
Cc1nnc(Cl)c2nn(-c3ccccc3F)c(C)c12	-1.6	13.4*	0.8	-1.6	-0.9	-0.2	8.3	6.6
O=C(O)c1ccc(N/N=C/c2ccnc3ccccc23)cc1	1.3	9.3*	2.9	-0.5	5.5	2.2	93.0*	31.8*
O=C(N/N=C/c1ccc(O)c([N+](=O)[O-])c1)C1CC1(c1ccccc1)c1ccccc1 (stereo unspecified)	1.9	10.0*	0.7	-1.2	-3.1	-0.3	32.4*	18.9*
Cc1ccc(NC(=O)C(NC2CCCc3ccccc32)c2ccccc2)c([N+](=O)[O-])c1 (stereo unspecified)	2.7	9.6*	-0.4	-1.2	7.1	-0.4	15.3	17.1*
Cc1cc(C)cc(-n2c(SC(C)C(=O)NCc3ccc4c(c3)OCO4)nc3ccccc3c2=O)c1 (stereo unspecified)	-2.9	8.7*	0.0	-1.6	-2.9	-1.7	23.9*	8.2*
Cc1cc(Br)cn2c(Cc3ccccc3)c(C3CCCCC3)nc12	1.7	/	/	-0.7	2.5	0.2	/	/
Cc1ccc(/C=C/C(=O)NC(=S)Nc2ccc(S(=O)(=O)Nc3cc(C)on3)cc2)cc1	0.7	1.2	0.3	-1.0	-0.1	0.4	/	/
O=S(=O)(c1ccc(Cl)s1)N1CCC(c2nc3ccccc3o2)CC1	-3.4	/	/	-1.0	-3.5	-1.1	/	/
SMILES	hcDAF-12 act	FXN GAA850 act	DAX1 inh-1	ssDAF-12 act	hgDAF-12 ag	DAX1 inh-2	GAA30 FXN cntr	FXN GAA850 conf
COc1ccccc1C(=O)NCC(=O)Nc1ccc2c(c1)OCO2	-1.5	0.2	-0.5	-0.8	-1.2	0.1	/	/
O=C(Nc1ccc(N2C(=O)CC3(CCCCC3)C2=O)c(Cl)c1)c1ccccn1	-0.6	/	/	-1.7	5.0	/	/	/
C[C@@H]1CN([C@@H](C)CO)C(=O)c2ccccc2-c2ccccc2CO[C@@H]1CN(C)Cc1ccc(Cl)c(Cl)c1	-1.4	/	/	-0.6	1.2	-1.2	/	/
O=C(COC(=O)Cn1cnc2ccccc21)Nc1ccc2c(c1)C(=O)c1ccccc1C2=O	0.6	8.7*	-0.1	-0.6	6.8	1.2	108.0*	46.2*
CN(Cc1ccccc1)c1nc(N)c([N+](=O)[O-])c(Nc2cccc(F)c2)n1	-0.3	9.6*	-0.3	-1.0	-1.2	-0.6	27.2*	16.6*
O=S(=O)(CCN1CCN(C(c2ccccc2)c2ccccc2)CC1)C(F)(F)F	-0.8	7.8*	0.8	-0.8	1.3	-0.7	37.5*	15.8*
CC(C)CCn1c(SCC(N)=O)nc2c1c(=O)n(C)c(=O)n2C	-0.7	10.9*	1.1	-1.1	-0.1	0.6	18.3	9.7*
CC(=O)Nc1ccc(/C=N/N2CCCCC2)cc1	1.2	7.6*	1.7	-1.0	0.6	1.2	86.5*	29.3*
C[C@H]1C(=O)CC[C@@]23CCCN2C(=O)CCC[C@@H]13	-1.0	/	/	-1.8	-1.4	/	/	/
Cc1[nH]n(-c2ccccc2)c(=O)c1C=NC1CCCCC1	1.0	6.2	0.3	-1.5	4.4	0.0	/	/
COc1cccc(-n2c(O)c(C=NCc3ccccn3)c3ccccc3c2=O)c1	-2.4	1.0	-3.3	-1.3	-1.7	0.0	/	/
